Data: PubChem BioAssay (NCI)
About 79,000 compounds went through this panel and 15% of them were active in at least one assay; those are over-represented in the sample as a whole. A number with no mark means an inactive call. Active and inactive are the calls of the source. Rule as the data show it: active = growth inhibition above about 70%; inactive = the rest.

Assays:
[1] = NCI Yeast Anticancer Drug Screen. Data for the mlh1 strain (AID 171);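 also: 0% = growth of vehicle-treated control cultures of the same strain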; conditions: S. cerevisiae mlh1 strain growth inhibition, active compounds read high
Outline: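 Vehicle-normalised growth inhibition of a repair- or checkpoint-altered yeast strain following compound treatment.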

[2] = NCI Yeast Anticancer Drug Screen. Data for the mlh1 rad18 strain (AID 175); conditions: S. cerevisiae mlh1 rad18 strain growth inhibition, active compounds read high
Outline: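 Vehicle-treated cultures served as the reference for growth inhibition in a yeast strain carrying DNA damage repair alterations exposed to each compound.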

[3] = NCI Yeast Anticancer Drug Screen. Data for the rad18 strain (AID 177); conditions: S. cerevisiae rad18 mutant growth inhibition, active compounds read high
Outline: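 Test articles were incubated with altered yeast defective in DNA damage repair. Results are given as inhibition of growth versus vehicle.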

[4] = NCI Yeast Anticancer Drug Screen. Data for the rad52 strain (AID 147);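 also: 0% = growth of vehicle-treated control cultures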; conditions: S. cerevisiae rad52 mutant growth inhibition, active compounds read high
Outline: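 Vehicle-treated cultures served as the reference for growth inhibition of compound-exposed yeast bearing a DNA repair mutation.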

[5] = NCI Yeast Anticancer Drug Screen. Data for the wt1 strain (AID 149);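 also: 0% = growth of vehicle-treated wt1 cultures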; conditions: S. cerevisiae wt1 strain (SPY 50644) growth inhibition, active compounds read high
Outline: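 Vehicle-normalised growth inhibition; strain wt1; compound exposure.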

[6] = NCI Yeast Anticancer Drug Screen. Data for the mgt1 strain (AID 153); conditions: S. cerevisiae mgt1 mutant growth inhibition, active compounds read high
Outline: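 mgt1 strain exposed; growth vs vehicle control recorded as inhibition.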

[7] = NCI Yeast Anticancer Drug Screen. Data for the rad50 strain (AID 155);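 also: 0% = growth of vehicle-only cultures of the same strain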; conditions: S. cerevisiae rad50 strain growth inhibition, active compounds read high
Outline: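 A DNA repair-deficient yeast mutant serves as the test organism; compound-induced growth inhibition is calculated against vehicle-treated cells.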

[8] = NCI Yeast Anticancer Drug Screen. Data for the mec2-1 strain (AID 157); conditions: S. cerevisiae mec2-1 strain, active compounds read high
Outline: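 Vehicle-treated cultures served as reference for growth inhibition of compound-exposed mec2-1 yeast.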

[9] = NCI Yeast Anticancer Drug Screen. Data for the rad14 strain (AID 159);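 also: 0% = growth of vehicle-treated control cultures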; conditions: S. cerevisiae rad14 strain growth inhibition, active compounds read high
Outline: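 Vehicle-treated cultures served as the baseline for growth inhibition of a DNA repair-mutant yeast strain exposed to each compound.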

[10] = NCI Yeast Anticancer Drug Screen. Data for the sgs1 mgt1 strain (AID 161);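 also: 0% = growth of cultures given vehicle only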; conditions: S. cerevisiae sgs1 mgt1 strain, active compounds read high
Outline: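 Test agents were incubated with a DNA-repair-mutant yeast strain. Growth was then read and compared against vehicle-treated controls.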

[11] = NCI Yeast Anticancer Drug Screen. Data for the CLN2oe strain (AID 163);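 also: 0% = growth of vehicle-only control cultures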; conditions: S. cerevisiae CLN2oe strain, active compounds read high
Outline: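 Inhibition relative to vehicle-treated yeast is reported. Cells: strain with genetic alteration in cell-cycle control, grown with compound.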

[12] = NCI Yeast Anticancer Drug Screen. Data for the cln2 rad14 strain (AID 165);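 also: 0% = growth equal to vehicle treated cultures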; conditions: S. cerevisiae cln2 rad14 strain, active compounds read high
Outline: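 Each compound was tested on cln2 rad14 yeast. Inhibition of growth was calculated against vehicle-exposed controls.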

[13] = NCI Yeast Anticancer Drug Screen. Data for the bub3 strain (AID 167); conditions: S. cerevisiae bub3 mutant strain, active compounds read high
Outline: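 Inhibition values come from growth of compound-treated mutant yeast normalised to vehicle-treated controls.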

[14] = NCI Yeast Anticancer Drug Screen. Data for the wt2 strain (AID 169);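 also: 0% = growth of vehicle-treated yeast cultures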; conditions: S. cerevisiae wt2 strain growth inhibition, active compounds read high
Outline: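 Inhibition of yeast growth was determined after compound treatment, normalised to controls receiving only vehicle.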

[15] = NCI Yeast Anticancer Drug Screen. Data for the sgs1 strain (AID 173);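 also: 0% = growth of vehicle-only control cultures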; conditions: S. cerevisiae sgs1 mutant, active compounds read high
Outline: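 Screen format: yeast with repair or checkpoint alterations, compound exposure, growth read relative to vehicle.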

[16] = NCI Yeast Anticancer Drug Screen. Data for the rad50EPP+ strain (AID 151);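 also: 0% = growth of vehicle-treated control cultures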; conditions: S. cerevisiae rad50 mutant strain, active compounds read high
Outline: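 In this screen, rad50EPP+ yeast were exposed to compounds. Growth inhibition was scored against vehicle-treated controls.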

[17] = at 5.0 µM (retest, dose inferred, filed as 0.5)
[18] = at 50.0 µM (retest, dose inferred, filed as 5.0)

Brc1ccc(-c2cc3c(cc2C2SCCS2)OCO3)cc1
growth inhibition ([1]; at 1.2 µM): -24%
growth inhibition ([1]; at 3.7 µM): -23%
growth inhibition ([1]; at 11.0 µM): -28%
growth inhibition ([1]; at 33.0 µM): 18%
growth inhibition ([1]; at 100.0 µM): 63%
growth inhibition [2, 17]: -8%
growth inhibition [2, 18]: 76% (active)
growth inhibition ([2]; at 50.0 µM): 33.5%
growth inhibition ([3]; at 1.2 µM): -23%
growth inhibition ([3]; at 3.7 µM): -27%
growth inhibition ([3]; at 11.0 µM): -29%
growth inhibition ([3]; at 33.0 µM): 20%
growth inhibition ([3]; at 100.0 µM): 56%

Cc1ccc(N)c(S)c1
growth inhibition ([4]; at 1.2 µM): -56%
growth inhibition ([4]; at 3.7 µM): -52%
growth inhibition ([4]; at 11.0 µM): -12%
growth inhibition ([4]; at 33.0 µM): 88% (active)
growth inhibition ([4]; at 100.0 µM): 97% (active)
growth inhibition ([5]; at 1.2 µM): -23%
growth inhibition ([5]; at 3.7 µM): -29%
growth inhibition ([5]; at 11.0 µM): -19%
growth inhibition ([5]; at 33.0 µM): 75% (active)
growth inhibition ([5]; at 100.0 µM): 99% (active)
growth inhibition ([6]; at 1.2 µM): -11%
growth inhibition ([6]; at 3.7 µM): -13%
growth inhibition ([6]; at 11.0 µM): 15%
growth inhibition ([6]; at 33.0 µM): 98% (active)
growth inhibition ([6]; at 100.0 µM): 99% (active)
growth inhibition ([7]; at 1.2 µM): -34%
growth inhibition ([7]; at 3.7 µM): -27%
growth inhibition [7, 17]: 1%
growth inhibition ([7]; at 11.0 µM): -4%
growth inhibition ([7]; at 33.0 µM): 91% (active)
growth inhibition [7, 18]: 77% (active)
growth inhibition ([7]; at 50.0 µM): 10.4%
growth inhibition ([7]; at 100.0 µM): 94% (active)
growth inhibition ([8]; at 1.2 µM): -24%
growth inhibition ([8]; at 3.7 µM): -15%
growth inhibition [8, 17]: -19%
growth inhibition ([8]; at 11.0 µM): -9%
growth inhibition ([8]; at 33.0 µM): 96% (active)
growth inhibition [8, 18]: 75% (active)
growth inhibition ([8]; at 50.0 µM): 36.3%
growth inhibition ([8]; at 100.0 µM): 98% (active)
growth inhibition ([9]; at 1.2 µM): -43%
growth inhibition ([9]; at 3.7 µM): -36%
growth inhibition ([9]; at 11.0 µM): -22%
growth inhibition ([9]; at 33.0 µM): 55%
growth inhibition ([9]; at 100.0 µM): 96% (active)
growth inhibition [10, 17]: -1%
growth inhibition [10, 18]: 36%
growth inhibition ([10]; at 50.0 µM): 80.3% (active)
growth inhibition ([11]; at 1.2 µM): -15%
growth inhibition ([11]; at 3.7 µM): -3%
growth inhibition ([11]; at 11.0 µM): 13%
growth inhibition ([11]; at 33.0 µM): 93% (active)
growth inhibition ([11]; at 100.0 µM): 99% (active)
growth inhibition [12, 17]: 35%
growth inhibition [12, 18]: 63%
growth inhibition ([12]; at 50.0 µM): -1.5%
growth inhibition ([13]; at 1.2 µM): -35%
growth inhibition ([13]; at 3.7 µM): -11%
growth inhibition [13, 17]: 15%
growth inhibition ([13]; at 11.0 µM): 48%
growth inhibition ([13]; at 33.0 µM): 98% (active)
growth inhibition [13, 18]: 92% (active)
growth inhibition ([13]; at 50.0 µM): 81.5% (active)
growth inhibition ([13]; at 100.0 µM): 98% (active)
growth inhibition ([14]; at 1.2 µM): -48%
growth inhibition ([14]; at 3.7 µM): -25%
growth inhibition ([14]; at 11.0 µM): -4%
growth inhibition ([14]; at 33.0 µM): 93% (active)
growth inhibition ([14]; at 100.0 µM): 99% (active)
growth inhibition ([1]; at 1.2 µM): -19%
growth inhibition ([1]; at 3.7 µM): -3%
growth inhibition ([1]; at 11.0 µM): 26%
growth inhibition ([1]; at 33.0 µM): 98% (active)
growth inhibition ([1]; at 100.0 µM): 97% (active)
growth inhibition ([15]; at 1.2 µM): -29%
growth inhibition ([15]; at 3.7 µM): -34%
growth inhibition ([15]; at 11.0 µM): 14%
growth inhibition ([15]; at 33.0 µM): 98% (active)
growth inhibition ([15]; at 100.0 µM): 98% (active)
growth inhibition [2, 17]: 20%
growth inhibition [2, 18]: 95% (active)
growth inhibition ([2]; at 50.0 µM): 92.2% (active)
growth inhibition ([3]; at 1.2 µM): -48%
growth inhibition ([3]; at 3.7 µM): -37%
growth inhibition ([3]; at 11.0 µM): -22%
growth inhibition ([3]; at 33.0 µM): 42%
growth inhibition ([3]; at 100.0 µM): 90% (active)

CCC(=O)Oc1c(Cl)cc(Cl)c2ccccc12
growth inhibition ([4]; at 1.2 µM): -2%
growth inhibition ([4]; at 3.7 µM): -2%
growth inhibition ([4]; at 11.0 µM): -1%
growth inhibition ([4]; at 33.0 µM): 4%
growth inhibition ([4]; at 100.0 µM): 54%
growth inhibition ([5]; at 1.2 µM): -4%
growth inhibition ([5]; at 3.7 µM): -4%
growth inhibition ([5]; at 11.0 µM): -4%
growth inhibition ([5]; at 33.0 µM): -6%
growth inhibition ([5]; at 100.0 µM): 13%
growth inhibition ([16]; at 1.2 µM): -2%
growth inhibition ([16]; at 3.7 µM): 4%
growth inhibition ([16]; at 11.0 µM): 10%
growth inhibition ([16]; at 33.0 µM): 15%
growth inhibition ([16]; at 100.0 µM): 49%
growth inhibition ([7]; at 1.2 µM): -5%
growth inhibition ([7]; at 3.7 µM): -4%
growth inhibition [7, 17]: 8%
growth inhibition ([7]; at 11.0 µM): -1%
growth inhibition ([7]; at 33.0 µM): 5%
growth inhibition [7, 18]: -53%
growth inhibition ([7]; at 50.0 µM): 20.1%
growth inhibition ([7]; at 100.0 µM): 35%
growth inhibition ([8]; at 1.2 µM): -2%
growth inhibition ([8]; at 3.7 µM): -2%
growth inhibition [8, 17]: -9%
growth inhibition ([8]; at 11.0 µM): -2%
growth inhibition ([8]; at 33.0 µM): 0%
growth inhibition [8, 18]: -1%
growth inhibition ([8]; at 50.0 µM): -8.5%
growth inhibition ([8]; at 100.0 µM): 32%
growth inhibition ([9]; at 1.2 µM): -7%
growth inhibition ([9]; at 3.7 µM): -4%
growth inhibition ([9]; at 11.0 µM): 0%
growth inhibition ([9]; at 33.0 µM): 9%
growth inhibition ([9]; at 100.0 µM): 39%
growth inhibition [10, 17]: -9%
growth inhibition [10, 18]: 49%
growth inhibition ([10]; at 50.0 µM): 32%
growth inhibition ([11]; at 1.2 µM): -5%
growth inhibition ([11]; at 3.7 µM): -2%
growth inhibition ([11]; at 11.0 µM): -7%
growth inhibition ([11]; at 33.0 µM): -6%
growth inhibition ([11]; at 100.0 µM): 22%
growth inhibition [12, 17]: -16%
growth inhibition [12, 18]: 18%
growth inhibition ([12]; at 50.0 µM): 15.2%
growth inhibition ([13]; at 1.2 µM): -4%
growth inhibition ([13]; at 3.7 µM): -6%
growth inhibition [13, 17]: 2%
growth inhibition ([13]; at 11.0 µM): -9%
growth inhibition ([13]; at 33.0 µM): -12%
growth inhibition [13, 18]: -5%
growth inhibition ([13]; at 50.0 µM): 12.1%
growth inhibition ([13]; at 100.0 µM): 3%
growth inhibition ([14]; at 1.2 µM): -4%
growth inhibition ([14]; at 3.7 µM): -5%
growth inhibition ([14]; at 11.0 µM): -5%
growth inhibition ([14]; at 33.0 µM): -5%
growth inhibition ([14]; at 100.0 µM): 20%
growth inhibition ([1]; at 1.2 µM): -2%
growth inhibition ([1]; at 3.7 µM): -2%
growth inhibition ([1]; at 11.0 µM): 0%
growth inhibition ([1]; at 33.0 µM): 10%
growth inhibition ([1]; at 100.0 µM): 38%
growth inhibition ([15]; at 1.2 µM): -4%
growth inhibition ([15]; at 3.7 µM): -3%
growth inhibition ([15]; at 11.0 µM): 2%
growth inhibition ([15]; at 33.0 µM): 9%
growth inhibition ([15]; at 100.0 µM): 43%
growth inhibition [2, 17]: -10%
growth inhibition [2, 18]: 77% (active)
growth inhibition ([2]; at 50.0 µM): 10.9%
growth inhibition ([3]; at 1.2 µM): -3%
growth inhibition ([3]; at 3.7 µM): 1%
growth inhibition ([3]; at 11.0 µM): 1%
growth inhibition ([3]; at 33.0 µM): 5%
growth inhibition ([3]; at 100.0 µM): 73% (active)
